From publication PMC7862700, “An all-to-all approach to the identification of sequence-specific readers for epigenetic DNA modifications on cytosine” come the findings set out here.

Sequence of SPIB (Q01892 whole entry): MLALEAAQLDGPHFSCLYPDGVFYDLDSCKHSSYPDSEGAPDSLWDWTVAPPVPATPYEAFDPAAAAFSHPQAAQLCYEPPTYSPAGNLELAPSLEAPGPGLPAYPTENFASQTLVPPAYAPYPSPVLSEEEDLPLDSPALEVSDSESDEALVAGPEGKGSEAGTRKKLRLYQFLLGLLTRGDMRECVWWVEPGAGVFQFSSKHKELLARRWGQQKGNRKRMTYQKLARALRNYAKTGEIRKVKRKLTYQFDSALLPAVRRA

One assay deals with SPI1 (Homo sapiens, UniProt P17947 1-270). The assay is described as follows: DAPPL (digital affinity profiling via proximity ligation, sequencing); 10 mM Tris-HCl pH 7.5, 50 mM NaCl, 1 mM DTT, 4% glycerol, room temperature, 30 min; GST-TFs on glutathione beads, 16-mer random dsDNA library, 0.1% formaldehyde crosslink after washing; high values mean tight binding. As to conditions: protein: recombinant; tags: N-terminal GST; dsDNA, one strand shown. An outline of the steps: (§1)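 After expression in yeast as GST fusions, human transcription factors were bound to glutathione beads, DNA-barcoded and mixed with a tag-only sample. The pools were incubated with 200 nmole of a 16-mer random double-stranded DNA library in Tris/NaCl/DTT/glycerol buffer (30 min, room temperature), washed and crosslinked with 0.1% formaldehyde. Proximity ligation with BsaI/T4 ligase ran for 1 h at 37 °C, before PCR amplification and sequencing on an Illumina NextSeq500. Binding signal is a hexamer's read frequency for a factor divided by its frequency for the tag-only sample.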
On to CGGATG, for which the binding signal is 1.52 fold enrichment (6-mer frequency, TF over GST control).
Turning to CCATAC, the binding signal was 1.18 fold enrichment (6-mer frequency, TF over GST control).
Turning to AACAGG, the binding signal was 1.43 fold enrichment (6-mer frequency, TF over GST control).
Same read-out and setting: the result for GTAACA reads 1.12 fold enrichment (6-mer frequency, TF over GST control); that for GCGCCT, 1.12 fold enrichment (6-mer frequency, TF over GST control); that for TGTCCG, 1.2 fold enrichment (6-mer frequency, TF over GST control).
Consider GCACAT, for which the binding signal is 1.14 fold enrichment (6-mer frequency, TF over GST control).
As to CGGCAT, the binding signal was 1.13 fold enrichment (6-mer frequency, TF over GST control).
For the sequence CACTCA, the binding signal is 1.08 fold enrichment (6-mer frequency, TF over GST control).
Same read-out and setting: to GTATGC belongs 1.23 fold enrichment (6-mer frequency, TF over GST control); to CACAAT, 1.02 fold enrichment (6-mer frequency, TF over GST control).
Same read-out and setting: to CGACCG belongs 1.06 fold enrichment (6-mer frequency, TF over GST control); to CCGCCC, 1.17 fold enrichment (6-mer frequency, TF over GST control); to GATGTC, 1.23 fold enrichment (6-mer frequency, TF over GST control).
As for CCACCC, the binding signal is 1.22 fold enrichment (6-mer frequency, TF over GST control).
On the same count and under the same terms, the result for TTGGCC reads 1.08 fold enrichment (6-mer frequency, TF over GST control).
Still for that read-out and setting: the result for GTACCT reads 1.12 fold enrichment (6-mer frequency, TF over GST control); that for GATGCG, 1.14 fold enrichment (6-mer frequency, TF over GST control).
On the same count and under the same terms, the result for CATGGT reads 1.27 fold enrichment (6-mer frequency, TF over GST control); that for CGCCGC, 1.11 fold enrichment (6-mer frequency, TF over GST control).
With CTGTCA, the binding signal was 1.1 fold enrichment (6-mer frequency, TF over GST control).
The same measure, in the same setting: the result for GCCGAC reads 1.05 fold enrichment (6-mer frequency, TF over GST control); that for GCACAA, 1.05 fold enrichment (6-mer frequency, TF over GST control).
For the sequence ACATGT, the binding signal is 1.14 fold enrichment (6-mer frequency, TF over GST control).
For CTGGTC, the binding signal was 1.13 fold enrichment (6-mer frequency, TF over GST control).
As for CCAAAC, the binding signal was 1.06 fold enrichment (6-mer frequency, TF over GST control).
Same read-out and setting: the result for ACAGGA reads 1.34 fold enrichment (6-mer frequency, TF over GST control); that for AGTGGC, 1.75 fold enrichment (6-mer frequency, TF over GST control).
Take ACAAAC: the binding signal was 1.11 fold enrichment (6-mer frequency, TF over GST control).
With CACACG, the binding signal is 1.08 fold enrichment (6-mer frequency, TF over GST control).
Still for that read-out and setting: to CCCATC belongs 1.11 fold enrichment (6-mer frequency, TF over GST control).
In the case of CCGGTT, the binding signal was 2.11 fold enrichment (6-mer frequency, TF over GST control).
CAAATG: the binding signal is 1.25 fold enrichment (6-mer frequency, TF over GST control).
The same measure, in the same setting: to CCGGTA belongs 1.45 fold enrichment (6-mer frequency, TF over GST control); to CATCAC, 1.11 fold enrichment (6-mer frequency, TF over GST control).
As to CTGTGC, the binding signal was 1.02 fold enrichment (6-mer frequency, TF over GST control).
Regarding GAAGCG, the binding signal was 1.43 fold enrichment (6-mer frequency, TF over GST control).
On to CAATGC, for which the binding signal was 1.12 fold enrichment (6-mer frequency, TF over GST control).
Same read-out and setting: the result for GTCACA reads 1.13 fold enrichment (6-mer frequency, TF over GST control).

Another assay deals with SPIB (Homo sapiens, UniProt Q01892 1-262). Described as above. As to conditions: protein: recombinant; tags: N-terminal GST; dsDNA, one strand shown. An outline of the steps:
as §1
In the case of CGGATG, the binding signal is 1.6 fold enrichment (6-mer frequency, TF over GST control).
Still for that read-out and setting: the result for CCATAC reads 1.15 fold enrichment (6-mer frequency, TF over GST control); that for AACAGG, 1.16 fold enrichment (6-mer frequency, TF over GST control); that for GTAACA, 1.03 fold enrichment (6-mer frequency, TF over GST control).
GCGCCT: the binding signal is 1.16 fold enrichment (6-mer frequency, TF over GST control).
As for TGTCCG, the binding signal is 1.56 fold enrichment (6-mer frequency, TF over GST control).
Regarding GCACAT, the binding signal was 1.08 fold enrichment (6-mer frequency, TF over GST control).
In the case of CGGCAT, the binding signal was 1.19 fold enrichment (6-mer frequency, TF over GST control).
Same read-out and setting: the result for CACTCA reads 1.21 fold enrichment (6-mer frequency, TF over GST control).
Same read-out and setting: to GTATGC belongs 1.2 fold enrichment (6-mer frequency, TF over GST control).
On the same count and under the same terms, the result for CACAAT reads 1.16 fold enrichment (6-mer frequency, TF over GST control).
In the case of CGACCG, the binding signal was 1.07 fold enrichment (6-mer frequency, TF over GST control).
Turning to CCGCCC, the binding signal was 1.19 fold enrichment (6-mer frequency, TF over GST control).
GATGTC: the binding signal was 1.37 fold enrichment (6-mer frequency, TF over GST control).
On the same count and under the same terms, the result for CCACCC reads 1.31 fold enrichment (6-mer frequency, TF over GST control); that for TTGGCC, 1.16 fold enrichment (6-mer frequency, TF over GST control); that for GTACCT, 1.18 fold enrichment (6-mer frequency, TF over GST control).
For the sequence GATGCG, the binding signal was 1.19 fold enrichment (6-mer frequency, TF over GST control).
Consider CATGGT, for which the binding signal is 1.26 fold enrichment (6-mer frequency, TF over GST control).
Same read-out and setting: the result for CGCCGC reads 1.11 fold enrichment (6-mer frequency, TF over GST control); that for CTGTCA, 1.15 fold enrichment (6-mer frequency, TF over GST control); that for GCCGAC, 1.18 fold enrichment (6-mer frequency, TF over GST control).
Same read-out and setting: the result for GCACAA reads 1.09 fold enrichment (6-mer frequency, TF over GST control); that for ACATGT, 1.15 fold enrichment (6-mer frequency, TF over GST control); that for CTGGTC, 1.35 fold enrichment (6-mer frequency, TF over GST control).
On the same count and under the same terms, the result for CCAAAC reads 1.06 fold enrichment (6-mer frequency, TF over GST control); that for ACAGGA, 1.22 fold enrichment (6-mer frequency, TF over GST control); that for AGTGGC, 1.3 fold enrichment (6-mer frequency, TF over GST control).
As to ACAAAC, the binding signal was 1.11 fold enrichment (6-mer frequency, TF over GST control).
As for CACACG, the binding signal is 1.15 fold enrichment (6-mer frequency, TF over GST control).
Still for that read-out and setting: to CCCATC belongs 1.18 fold enrichment (6-mer frequency, TF over GST control); to CCGGTT, 1.97 fold enrichment (6-mer frequency, TF over GST control).
As to CAAATG, the binding signal was 1.13 fold enrichment (6-mer frequency, TF over GST control).
For CCGGTA, the binding signal is 1.59 fold enrichment (6-mer frequency, TF over GST control).
Take CATCAC: the binding signal was 1.11 fold enrichment (6-mer frequency, TF over GST control).
Same read-out and setting: to CTGTGC belongs 1.13 fold enrichment (6-mer frequency, TF over GST control).
The same measure, in the same setting: the result for GAAGCG reads 1.28 fold enrichment (6-mer frequency, TF over GST control); that for CAATGC, 1.32 fold enrichment (6-mer frequency, TF over GST control).
Still for that read-out and setting: the result for GTCACA reads 1.07 fold enrichment (6-mer frequency, TF over GST control).

The target of a further assay is T1, ELK3 (Homo sapiens, UniProt P41970 1-407).
T1 sequence: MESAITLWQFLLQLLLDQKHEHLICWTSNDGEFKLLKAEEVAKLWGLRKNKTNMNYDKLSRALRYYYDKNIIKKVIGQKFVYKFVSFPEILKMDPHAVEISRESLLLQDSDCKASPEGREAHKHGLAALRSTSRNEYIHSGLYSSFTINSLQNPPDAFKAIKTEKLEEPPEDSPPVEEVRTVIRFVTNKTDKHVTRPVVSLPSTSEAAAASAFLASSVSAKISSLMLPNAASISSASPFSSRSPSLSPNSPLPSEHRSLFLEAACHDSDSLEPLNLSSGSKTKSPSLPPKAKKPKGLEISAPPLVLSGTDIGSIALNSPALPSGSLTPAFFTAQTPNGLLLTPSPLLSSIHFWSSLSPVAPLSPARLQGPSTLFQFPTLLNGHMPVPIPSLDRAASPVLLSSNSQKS
The description is as above. As to conditions: protein: recombinant; tags: N-terminal GST; dsDNA, one strand shown. In short, it runs like this: as §1
As for CGGATG, the binding signal is 1.6 fold enrichment (6-mer frequency, TF over GST control).
Still for that read-out and setting: to CCATAC belongs 1.2 fold enrichment (6-mer frequency, TF over GST control).
For the sequence AACAGG, the binding signal is 1.11 fold enrichment (6-mer frequency, TF over GST control).
GTAACA: the binding signal was 1.19 fold enrichment (6-mer frequency, TF over GST control).
Take GCGCCT: the binding signal is 1.05 fold enrichment (6-mer frequency, TF over GST control).
Still for that read-out and setting: to TGTCCG belongs 1.39 fold enrichment (6-mer frequency, TF over GST control).
Still for that read-out and setting: to GCACAT belongs 1.17 fold enrichment (6-mer frequency, TF over GST control).
As to CGGCAT, the binding signal was 1.09 fold enrichment (6-mer frequency, TF over GST control).
Still for that read-out and setting: the result for CACTCA reads 1.19 fold enrichment (6-mer frequency, TF over GST control).
Consider GTATGC, for which the binding signal was 1.13 fold enrichment (6-mer frequency, TF over GST control).
Take CACAAT: the binding signal is 1.26 fold enrichment (6-mer frequency, TF over GST control).
On the same count and under the same terms, to CGACCG belongs 1.21 fold enrichment (6-mer frequency, TF over GST control); to CCGCCC, 1.48 fold enrichment (6-mer frequency, TF over GST control).
The same measure, in the same setting: to GATGTC belongs 1.19 fold enrichment (6-mer frequency, TF over GST control); to CCACCC, 1.23 fold enrichment (6-mer frequency, TF over GST control).
On to TTGGCC, for which the binding signal was 1.12 fold enrichment (6-mer frequency, TF over GST control).
On the same count and under the same terms, the result for GTACCT reads 1.1 fold enrichment (6-mer frequency, TF over GST control); that for GATGCG, 1.1 fold enrichment (6-mer frequency, TF over GST control); that for CATGGT, 1.3 fold enrichment (6-mer frequency, TF over GST control).
Still for that read-out and setting: to CGCCGC belongs 1.32 fold enrichment (6-mer frequency, TF over GST control); to CTGTCA, 1.08 fold enrichment (6-mer frequency, TF over GST control).
With GCCGAC, the binding signal is 1.15 fold enrichment (6-mer frequency, TF over GST control).
Same read-out and setting: the result for GCACAA reads 1.12 fold enrichment (6-mer frequency, TF over GST control); that for ACATGT, 1.06 fold enrichment (6-mer frequency, TF over GST control); that for CTGGTC, 1.09 fold enrichment (6-mer frequency, TF over GST control).
On the same count and under the same terms, the result for CCAAAC reads 1.15 fold enrichment (6-mer frequency, TF over GST control).
On to ACAGGA, for which the binding signal was 1.04 fold enrichment (6-mer frequency, TF over GST control).
On the same count and under the same terms, to AGTGGC belongs 1.31 fold enrichment (6-mer frequency, TF over GST control); to ACAAAC, 1.17 fold enrichment (6-mer frequency, TF over GST control); to CACACG, 1.03 fold enrichment (6-mer frequency, TF over GST control).
For CCCATC, the binding signal was 1.21 fold enrichment (6-mer frequency, TF over GST control).
Take CCGGTT: the binding signal was 2.26 fold enrichment (6-mer frequency, TF over GST control).
The same measure, in the same setting: to CAAATG belongs 1.09 fold enrichment (6-mer frequency, TF over GST control).
Regarding CCGGTA, the binding signal was 1.41 fold enrichment (6-mer frequency, TF over GST control).
Turning to CATCAC, the binding signal is 1.05 fold enrichment (6-mer frequency, TF over GST control).
As to CTGTGC, the binding signal is 1.09 fold enrichment (6-mer frequency, TF over GST control).
Same read-out and setting: the result for GAAGCG reads 1.49 fold enrichment (6-mer frequency, TF over GST control).
Consider CAATGC, for which the binding signal is 1.21 fold enrichment (6-mer frequency, TF over GST control).
As to GTCACA, the binding signal is 1.04 fold enrichment (6-mer frequency, TF over GST control).
